From PubChem
KB-V1 cytotox: kills drug-selected multidrug resistant KB-V1 cells. KB-V1 MDR cells viability, CellTiter-Glo, 72 h. Potency, µM (top dose mostly 46.1 µM), usual class: cytotoxic. hit rate 3.4% among 400,000; also: nearly all actives have a fitted effect of over 60% in size
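KB-V1 cells (P-gp-expressing MDR subline of KB-3-1) in phenol-red-free DMEM with 10% FBS were exposed to library compounds over a concentration series for 72 h at 37 degrees C. Viability read by CellTiter-Glo luminescence; concentration-effect curves fitted after normalization.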
HT1080 IDH1KD tx: kills HT-1080 cells with IDH1 knockdown | HT-1080 IDH1 knockdown viability, ATP luminescence, 48 h | Potency, µM (titrated, usually from 46.1 µM), actives largely listed as cytotoxic | hit rate 2% among 360,000 | AID 686971
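Viability of IDH1-knockdown HT-1080 fibrosarcoma cells was assessed by CellTiter-Glo after 48 h at 37 °C with titrated compound; concentration-effect curves were classified by fit quality and response size.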
HT1080NT lethal: kills 2HG-producing HT-1080-NT fibrosarcoma cells | HT-1080-NT fibrosarcoma viability, CellTiter-Glo ATP luminescence, 48 h | Potency, µM (doses to about 46.1 µM), usual class: cytotoxic | hit rate 1.6% among 360,000 | AID 686970;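 also: NT is the 2HG producing partner of a matched IDH1 knockdown line; nearly all actives have a fitted effect of over 55% in size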
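Viability by CellTiter-Glo luminescence after 48 h compound exposure at 37C of HT-1080-NT cells (750/well, RPMI, 5% FBS). % activity scaled between DMSO wells and medium-only wells, then curve-fitted and categorized by curve class.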
MCF10A rereplic: DNA re-replication induction in MCF 10a cells; hit rate 2.9% among 350,000; Potency, µM (series often up to 46.1 µM), hits mostly activators; MCF 10A DNA re-replication, Hoechst nuclear intensity, 48 h; also: nearly all actives have a fitted effect of over 50% in size
SW480 rereplic: DNA re-replication induction in SW480 cells; SW480 DNA re-replication, Hoechst DNA content imaging, 48 h; Potency, µM (titrated, usually from 46.1 µM), usual class: activators; hit rate 1.8% among 340,000; AID 624297; also: nearly all actives have a fitted effect of over 55% in size
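First, 250 cells per well were seeded. Next, compound or vehicle (23 nL) was pinned in, plates sat 48 hr at 37 C. Finally Hoechst was added for 40 min before fluorescence scanning.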
KB-3-1 cytotox: kills parental KB-3-1 adenocarcinoma cells. Potency, µM (top dose mostly 46.1 µM), most hits filed as cytotoxic. hit rate 1.4% among 400,000. KB-3-1 viability, CellTiter-Glo ATP luminescence, 72 h; also: nearly all actives have a fitted effect of over 60% in size
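Parental KB-3-1 adenocarcinoma cells in phenol-red-free DMEM with 10% FBS were pin-treated with compounds at several concentrations, incubated 72 h at 37 °C, and viability read by CellTiter-Glo luminescence; concentration-effect curves were fitted after normalization.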
Large screens that a line does not name were inactive. In the library only some 8% were active in any assay of this set; here they are far more common. Calls follow the shape of the dose curve; as a rule, active = well fitted curve in the direction sought with a large enough effect; inconclusive = small, poorly fitted or top-dose-only effect, or another doubt; inactive = no such curve, though single readings can be large; an effect the other way counts as inactive or inconclusive.

Cc1cccc(S(=O)(=O)Nc2ccc(-c3nc4ccc(C)cc4s3)cc2)c1	MCF10A rereplic 18µM, SW480 rereplic inconclusive
CCCN1C(=O)/C(=C/c2ccc(C)s2)SC1=Nc1ccc(OC)cc1	KB-V1 cytotox inconclusive
Cc1cc(NC(=O)c2cncc(Br)c2)ccc1NC(=O)c1cc2ccccc2o1	KB-V1 cytotox inconclusive, MCF10A rereplic 2.9µM, SW480 rereplic inconclusive, KB-3-1 cytotox inconclusive
CCOc1ccc(NC(=S)NCC(c2cccnc2)N2CCOCC2)cc1 (stereo not given)	none
O=S(=O)(c1ccc(Br)cc1)N1CCOCC1	none (no result: HT1080 IDH1KD tx, HT1080NT lethal, MCF10A rereplic, SW480 rereplic)
CC(=O)c1c(C)oc2ccc(N(C(=O)Oc3ccccc3)S(=O)(=O)c3ccc(Br)cc3)cc12	none (no result: HT1080 IDH1KD tx, HT1080NT lethal, MCF10A rereplic, SW480 rereplic)
Cn1c(C(=O)N2CCc3ccccc3C2)cc2oc3ccccc3c21	MCF10A rereplic inconclusive
Fc1ccc(CNc2nc(-c3ccc(Cl)cc3)cc(C(F)(F)F)n2)cc1	KB-3-1 cytotox inconclusive (no result: HT1080 IDH1KD tx, HT1080NT lethal, MCF10A rereplic, SW480 rereplic)
COc1cc(CNC(=O)C2CC(O)CN2C(=O)Nc2ccccc2)cc(OC)c1OC (stereo not given)	none (no result: MCF10A rereplic, SW480 rereplic)
CCOC(=O)C1CCN(Cc2cc(Cl)c3ccccc3c2O)CC1	HT1080 IDH1KD tx 25.9µM, HT1080NT lethal inconclusive, MCF10A rereplic 18.4µM, SW480 rereplic inconclusive
C=CCNCC(=O)N1N=C(c2ccc3ccccc3c2)CC1c1ccc(OC)cc1 (stereo not given)	HT1080 IDH1KD tx 23µM, HT1080NT lethal 23µM, MCF10A rereplic inconclusive, SW480 rereplic inconclusive
Cn1cc(S(=O)(=O)c2ccc(Cl)cc2)c(=O)c2cc(F)c(N3CCCCCC3)cc21	none (no result: HT1080 IDH1KD tx, HT1080NT lethal, MCF10A rereplic, SW480 rereplic)
N#Cc1c(-c2ccccc2)cc(-c2ccc(O)cc2)nc1N	MCF10A rereplic 23.1µM, SW480 rereplic inconclusive
O=c1c2cc3c(cc2n(Cc2ccc(Cl)cc2)c(=O)n1Cc1nc(-c2ccccc2)no1)OCO3	none (no result: HT1080 IDH1KD tx, HT1080NT lethal, MCF10A rereplic, SW480 rereplic)
Cc1c(C(=O)NCc2ccc(F)cc2)sc(=O)n1Cc1ccc(Cl)c(Cl)c1	KB-V1 cytotox 16.4µM, HT1080 IDH1KD tx inconclusive, HT1080NT lethal inconclusive, KB-3-1 cytotox inconclusive (no result: MCF10A rereplic, SW480 rereplic)
C=C(C)CN1C(=O)C(C)SC1=NN=C1SCC(=O)N1C (stereo not given)	none (no result: MCF10A rereplic, SW480 rereplic)
CCN(CC)CCCNC(=O)C1CCC(CNS(=O)(=O)c2c(C)cc(C)cc2C)CC1 (stereo not given)	MCF10A rereplic 21µM
O=S(=O)(NCC(c1ccco1)N1CCN(c2ccccc2F)CC1)c1ccc(F)cc1 (stereo not given)	none
COc1cccc(OC)c1-c1nn2c(-c3ccccc3Cl)nnc2s1	KB-V1 cytotox 9.2µM
O=C(COC(=O)c1ccc(Cl)nc1)Nc1nnc(-c2ccccc2)o1	KB-V1 cytotox 15µM
O=C1C(Nc2ccc(O)cc2)=C/C(=N/S(=O)(=O)c2cccs2)c2ccccc21	KB-V1 cytotox 13µM, HT1080 IDH1KD tx 1.5µM, HT1080NT lethal 2.3µM, MCF10A rereplic inconclusive, SW480 rereplic 5.2µM, KB-3-1 cytotox 3.3µM
CCOc1ccccc1C(=O)Nc1ccsc1C(=O)OC	KB-V1 cytotox 7.3µM, HT1080 IDH1KD tx inconclusive, HT1080NT lethal inconclusive, MCF10A rereplic 7.3µM, SW480 rereplic 5.8µM, KB-3-1 cytotox 5.8µM
Cc1ccc(NC(=O)C2CCN(S(C)(=O)=O)CC2)c(C)c1	MCF10A rereplic 4.1µM
Cc1ccccc1C(=O)c1c[nH]c(C(=O)N2CCN(c3ccccc3F)CC2)c1	HT1080 IDH1KD tx inconclusive
CCc1nnc(NC(=O)CSc2nccn2Cc2ccc(Cl)cc2)s1	none (no result: HT1080 IDH1KD tx, HT1080NT lethal, MCF10A rereplic, SW480 rereplic)
